Source: PubChem BioAssay
Calls of active or inactive are those of the source.

Experiment: yeast growth modulation, basal conditions, primary screen, YJM789 clinical isolate, OD600, 24 h (AID 1089);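 further: growth of clinical yeast isolate S. cerevisiae YJM 789 seeded 1000 cells per well; test concentration not given here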
Details: S. cerevisiae YJM789 growth, higher = more signal, called active from +8 up or from −8 down

z-score, inactive:
COC(=O)c1ccc(OC)c(/C=C\CC(CCc2ccccc2)OC(C)=O)c1 (stereo not given) -0.714
C[N+](C)(C)CCCC[C@@H]1NC(=O)[C@H]2C[C@@H](C(=O)NCCCCCCN)[C@@H](c3cccc(OCCO)c3)N2C1=O -0.0132
C/C=C/[C@@H](CCn1cc([C@H](O)c2ccccc2)nn1)[Si](C)(C)c1ccc(OC)cc1 -2.41
COC(=O)[C@@]1(Cc2ccc(F)cc2)[C@H]2c3cc(C(=O)N(C)C)n(CCSCCO)c3C[C@H]2CN1C(=O)c1ccccc1 0.125
CC1CC/C=C\[C@H]2OC34C=CCN(Cc5ccccc5)C(=O)[C@H]3N(CCO)C(=O)[C@@H]4C2C(=O)O1 (stereo not given in full) -0.404
C=C(COC)C(=O)CC[C@H](OC(=O)c1ccccc1-c1ccccc1C(=O)O)c1ccc(OCCO)cc1 -1.73
C=CCC(OC(C)=O)[C@@H]1[C@@H](N(Cc2cc3ccccc3o2)C(=O)Cc2ccc(OC)cc2)c2cc(OCCCO)ccc2N1C(=O)c1ccc(-c2ccccc2)cc1 (stereo not given in full) 0.0801
CC1CC/C=C\[C@H]2OC34C=CCN(c5ccc(Cl)cc5)C(=O)[C@H]3N(C(CO)C(C)C)C(=O)[C@]4(C)C2C(=O)O1 (stereo not given in full) 1.04
O=C1O[C@@H](c2ccccc2)[C@@H](c2ccccc2)N2[C@@H](c3ccc(O)cc3)[C@]3(C(=O)Nc4ccc(C#CC5(O)CCCCCC5)cc43)[C@@H](C(=O)N3CCN(c4ncccn4)CC3)[C@H]12 0.979
CC[C@@H]1[C@@H]2C3C(=O)N(CC)C(=O)C3CC(=O)[C@@H]2[C@H](c2ccc(C)cc2)N1S(=O)(=O)c1ccc(C)cc1 (stereo not given in full) -2.69
COCCOC(=O)N1C(=O)[C@@]2(c3cc(C#CCCO)ccc31)[C@H](C(=O)NC[C@H](O)c1ccccc1)[C@H]1C(=O)O[C@H](c3ccccc3)[C@H](c3ccccc3)N1[C@@H]2c1ccccc1OCCO 1.06
C=CCOC(=O)[C@@H]1[C@H]2C(=O)O[C@H](c3ccccc3)[C@H](c3ccccc3)N2[C@H](c2ccc(OCCOC(=O)[C@@H]3C[C@@H]4C(=O)N[C@@H](CCCCNC(C)=O)C(=O)N4[C@@H]3c3ccc(O)cc3)cc2)[C@@]12C(=O)Nc1ccc(I)cc12 0.0797
CC(C)CCC[C@@H](C)[C@H]1CC[C@@]2(C)C3=C(CC[C@]12C)[C@@]1(C)CC[C@H](OC(=O)c2ccc(N)cc2)C(C)(C)C1CC3 (stereo not given in full) -1.77
CCCN1C(=O)[C@@H]2Cc3c([nH]c4ccccc34)[C@@H](c3cccc(O)c3)N2C1=O -0.521
C=CCN1C(=O)[C@@]2(O[C@@H](CCn3cc([C@H](O)c4ccccc4)nn3)[C@H]([Si](C)(C)c3ccc(OC)cc3)[C@H]2C)c2cc(NC(=O)c3ccc(OC)cc3)ccc21 1.05
COc1ccc([Si](C)(C)[C@@H]2[C@@H](CC(=O)N(CCO)Cc3ccccc3)O[C@]3(C(=O)N(Cc4ccc(N5CCOC5=O)cc4)c4ccccc43)[C@H]2C)cc1 -0.677
COCCOC(=O)N1C(=O)[C@@]2(c3cc(C#Cc4ccc(OC)cc4)ccc31)[C@H](C(=O)N1CCc3cc(OC)c(OC)cc3C1)[C@H]1C(=O)O[C@H](c3ccccc3)[C@H](c3ccccc3)N1[C@@H]2c1ccc(O)cc1 1.99
CC(C)CNC(=O)[C@@]1(C)c2ccccc2C(=O)N(Cc2ccccc2)[C@H]1c1ccc(CO)cc1 -1.79
COc1ccccc1CN1C(=O)c2ccccc2[C@](Cc2ccccc2I)(C(=O)NCCN2CCOCC2)[C@@H]1c1ccc(CO)cc1 -2.4
CCCCCCC#C[Si](O[C@H](c1ccccc1)c1cn(Cc2cccc(Cl)c2)nn1)(C(C)C)C(C)C -0.381
COc1ccc([Si](C)(C)[C@@H]2[C@@H](CCO)O[C@]3(C(=O)N(Cc4ccccc4)c4ccc(N5CCCCC5=O)cc43)[C@H]2C)cc1 3.43
COC(=O)[C@@]1(Cc2ccc(F)cc2)[C@@H]2[C@@H](CC(=O)[C@H]2CC(=O)C(=O)N2CCCC2)CN1C(=O)c1ccccc1 0.347
COCCOC(=O)N1C(=O)[C@@]2(c3cc(C#CCCO)ccc31)[C@H](c1ccc(OCCO)cc1)N1[C@H](c3ccccc3)[C@H](c3ccccc3)OC(=O)[C@H]1[C@@H]2C(=O)N1CCc2cc(OC)c(OC)cc2C1 2.59
C=CC[C@]1(C(=O)NCC(O)CO)N=C(c2ccc(OCCCO)cc2)O[C@H]1c1ccccc1N=[N+]=[N-] (stereo not given in full) -0.285
O=C(O)[C@]1(CCS(=O)(=O)c2ccccc2)N=C(c2ccc(OCCCO)cc2)O[C@@H]1c1ccccc1 -0.15
[N-]=[N+]=NCc1ccccc1C[C@]1(C(=O)NCCN2CCOCC2)COC(c2ccc(OCCCO)cc2)=N1 -1.52
CC(C)C[C@@H]1NC(=O)[C@@H]2C[C@H](C(=O)NCc3ccc(F)cc3)[C@H](c3ccc(O)cc3)N2C1=O -0.472
C=CCNC(=O)[C@H]1[C@@H]2C(=O)O[C@@H](c3ccccc3)[C@@H](c3ccccc3)N2[C@@H](c2ccc(O)cc2)[C@]12C(=O)N(C(=O)OCCOC)c1ccc(C#CC3(O)CCCCCC3)cc12 0.729
COCCOC(=O)N1C(=O)[C@@]2(c3cc(C#CCC(C(=O)OC)C(=O)OC)ccc31)[C@H](C(=O)N1CCCCCCC1)[C@H]1C(=O)O[C@H](c3ccccc3)[C@H](c3ccccc3)N1[C@@H]2c1ccc(O)cc1 0.405
O=[N+]([O-])c1ccc(C[n+]2ccc(-c3ccc(CO)cc3)cc2)o1 -0.612
CN1C(=O)C2C=CC(C(O)COCc3ccccc3)N(Nc3ccccc3)C2C1=O (stereo not given) 0.12
COC(=O)[C@@]1(Cc2ccc(OC)cc2)[C@H]2c3cc(C(=O)N4CCCC4)n(CCc4ccc(O)c(OC)c4)c3C[C@H]2CN1C(=O)c1ccccc1 0.525
C=C(CCCC)/C(=C/C[C@H](OC(=O)c1ccncc1)c1ccc(CO)o1)c1cc(C(=O)OC)ccc1OC -0.0643
C[C@@H]1ON(c2ccccc2)[C@H](c2ccccc2)[C@H]1C(=O)N1C(=O)OC[C@H]1Cc1ccccc1 0.713

z-score, active:
CCCCCCCCCCC(O)C1C=CC2C(=O)NC(=O)C2N1Nc1ccccn1 (stereo not given) -20
